Laboratory results taken from PubChem BioAssay AID485364 (National Center for Advancing Translational Sciences (NCATS), 2010).
Hit rate of the full screen: of about 360,000 compounds, about 11,000 (3.1%) were called active. Roughly 4% stayed inconclusive and do not appear here. This excerpt belongs to a sample that is enriched for actives. A number with no mark means an inactive call. Calls come from the whole dose curve; as a rule, active = well fitted inhibition curve with a large enough effect; inconclusive = small, poorly fitted or top-dose-only effect; inactive = no such curve, though single readings can be large or run the other way.

Target: Schistosoma mansoni thioredoxin glutathione reductase (TGR) (UniProt Q962Y6)
Assay: qHTS Assay for the Inhibitors of Schistosoma Mansoni Peroxiredoxins; note: nearly all actives have a fitted effect of over 60% in size
Conditions: purified TGR, DTNB reduction, TNB absorbance 405 nm; series mostly up to 114 µM; activity change, negative = inhibition: at the top concentration
Description: Schistosomiasis is a major neglected tropical disease that currently affects over 200 million. It is caused by different species of flatworms, such as Schistosoma mansoni. Over the last century, drugs to treat the disease have evolved from potassium antimonyl tartrate, artemisinin, oxamniquine, to praziquantel, with praziquantel remaining the universally-used single drug of choice over the past three decades. However, transmission rates have changed little with praziquantel, and there is evidence for the development of drug resistant parasites. Because there is currently no suitable alternative therapy available, there is an urgent need to identify new targets and drugs for schistosomiasis treatment. Thioredoxin glutathione reductase (TGR), one uniquely positioned S. mansoni enzyme, has been identified as a major component of the worms' distinct and compressed antioxidant "firewall". TGR is a multifunctional enzyme that catalyzes the interconversion between reduced and oxidized forms of both glutathione (GSH) and thioredoxins, thus making it an attractive new antiparasitic target. Recently, a quantitative high-throughput screen of the NIH Molecular Libraries Small Molecule Repository (MLSMR, ~71K at the time of the screen in 2007) was performed using an assay that targeted both TGR and peroxiredoxin2 (Prx2, an H2O2-reducing enzymatic component of the S. mansoni redox "firewall") by following the decrease of NADPH fluorescence. […] Additional mechanistic link between exogenous NO donation and parasitic injury for the oxadiazole-2-oxide class of compounds was also expanded and better defined. Although the screen addressed both TGR and Prx2, the assay required post-screen target deconvolution for further characterization of the actives. In addition, the fluorescence assay was also subject to fluorescence interference from compound library members. We have developed a 1536-well-based kinetic HTS assay to address TGR alone. The assay followed the reduction of 5, 5'-dithiobis (2-nitrobenzoic acid) (DTNB) (Ellman's reagent) by NADPH and measured the increase in absorbance at 412 nm of the reaction product, TNB. […] This assay format can be used to screen the current MLSMR collection (with >300K compounds available) to find novel TGR inhibitors. Furoxan is a good choice to serve as a positive control in the primary HTS assay.
Three microliters of reagents (100 uM NADPH and 20 nM TGR or 100 uM NADPH as no-enzyme control) were dispensed into 1,536-well black clear-bottomed plates. Compounds (23 nL) were transferred via Kalypsys pin tool equipped with 1536-pin array (10 nL slotted pins, V&P Scientific, San Diego, CA). The plates were then be incubated for 15 min at room temperature, and 1 uL aliquot of 500 uM NADPH were added, immediately followed by a 1 uL aliquot of 15 mM DTNB to start the reaction. The plate was transferred to a ViewLux high-throughput CCD imager (Perkin-Elmer, Wellesley, MA) where kinetic measurements of the TNB absorbance were acquired using a 405 excitation filter. Throughout the screen, reagent bottles and all liquid lines were made light-tight to minimize reagent degradation. All screening operations were performed on a fully integrated robotic system (Kalypsys, San Diego, CA) containing one RX-130 and two RX-90 anthropomorphic robotic arms (Staubli, Duncan, SC). Library plates were screened starting from the lowest and proceeding to the highest concentration, and a "double-dipping" step of the highest concentration was required to access higher concentrations of compounds. Vehicle-only plates, with DMSO being pin-transferred to the entire column 5-48 compound area, were inserted uniformly at the beginning and the end of each library in order to monitor for and record any shifts in the background, which can be affected by reagent dispensers or loss in enzyme activity overtime. […]
% is set by controls: 0 for no effect and ±100 for the full control effect; potency is the fitted concentration of half-maximal effect.

| SMILES | activity change, negative = inhibition | Potency |
| --- | --- | --- |
| CC(C)(C)NC(=O)NCc1ccco1 | -3.46% | – |
| CCc1cccc(CC)c1NC(=S)NCc1ccc2[nH]c(C)cc2c1 | 4.53% | – |
| Cc1ccc(SCC(=O)NC(=O)NCc2ccco2)c(C)c1 | -29.6% | – |
| CCCCN(C(=O)/C=C/c1ccco1)c1c(N)n(CC(C)C)c(=O)[nH]c1=O | – | 44.7 µM (active) |
| Cc1ccc(-n2c(-c3ccc(Cl)cc3)n[nH]c2=S)cc1 | 7.4% | – |
| CC(C)C(NC(=O)c1ccc(Cl)cc1)C(=O)O (stereo not drawn) | -11.7% | – |
| COC(=O)c1ccc(-c2noc(CN(Cc3ccccn3)CC3CCCO3)n2)cc1 (stereo not drawn) | 7.28% | – |
| CCOC(=O)C(NS(=O)(=O)c1ccc(C)cc1)(C(F)(F)F)P(=O)(OCC(C)C)OCC(C)C (stereo not drawn) | – | 22.4 µM (active) |
| CCOC(=O)c1ccc(COC(=O)c2cc(=O)[nH]c3ccccc23)o1 | -15.9% | – |
| COC(=O)c1ccc(COC(=O)c2cnccn2)cc1 | 2.29% | – |
| COc1ccc(NC(=O)C(=O)NCc2ccco2)cc1 | 0.649% | – |
| O=C(NCCc1ccccc1)c1ccc2c(c1)N(Cc1ccccc1)C(=O)c1ccccc1S2(=O)=O | -6.43% | – |
| CCCCc1nn2c(=O)cc(COC(=O)c3ccc(NC(=O)c4ccccc4C)cc3)nc2s1 | 4.45% | – |
| CCOc1ccccc1CNC(=O)c1ccc2c(c1)nc1n2CCC(C)C1 (stereo not drawn) | -0.951% | – |
| CCOc1ccccc1NC(=O)CCc1nnc2ccc(NCc3ccco3)nn12 | -19.5% | – |
| C#CC(CCN1CCCCC1)(OC)c1ccccc1 (stereo not drawn) | 9.25% | – |
| CCOc1ccccc1-n1c(SCC(=O)NCc2ccco2)nnc1-c1ccncc1 | – | 44.7 µM (active) |
| Cc1ccc(CNS(=O)(=O)c2ccc(-c3cc(C(F)(F)F)on3)s2)cc1 | 6.71% | – |
| Cc1ccc(C)c(Cn2c(=O)n(CCC(=O)NCc3ccc4c(c3)OCO4)c(=O)c3sccc32)c1 | 6.76% | – |
| CCCc1[nH]nc2c1C(c1ccc(Br)s1)C(C#N)=C(N)O2 (stereo not drawn) | -35.1% | – |
| CC1CCN(S(=O)(=O)c2ccc3c(c2)N(CC(=O)NCc2ccccc2Cl)C(=O)CO3)CC1 | 4.2% | – |

| SMILES | activity change, negative = inhibition | Potency |
| --- | --- | --- |
| Cc1ccc(OCC(=O)c2cc(C)n(Cc3ccco3)c2C)c([N+](=O)[O-])n1 | – | 35.5 µM (active) |
| O=C(C1CCCO1)N1CCC(c2nc3ccccc3[nH]2)CC1 (stereo not drawn) | 0.672% | – |
| CN(C)[C@@H]1C(=O)C(C(N)=O)=C(O)[C@@]2(O)C(=O)C3=C(O)c4c(O)ccc(Cl)c4[C@@H](O)[C@H]3C[C@@H]12 | – | 39.8 µM (active) |
| NS(=O)(=O)c1ccc(NC(=S)NC(=O)c2cccc(Br)c2)cc1 | – | 15.8 µM (active) |
| Cc1ccc(S(=O)(=O)n2nc(-c3ccc(Cl)cc3)nc2NCc2ccccc2)cc1 | 7.22% | – |
| COc1cc(/C=C2/C(=O)NN(c3ccc(F)cc3)C2=O)cc([N+](=O)[O-])c1O | -12.7% | – |
| Cc1cc(C)n2nc(CNS(=O)(=O)c3c(F)c(F)c(F)c(F)c3F)nc2n1 | – | 17.8 µM (active) |
| Cc1occc1C(=O)NNC(=S)NCC(C)C | -10.8% | – |
| Cc1ccc2oc(=O)c3cnn(CC(=O)NCc4ccccc4Cl)c3c2c1 | -4.87% | – |
| CC(C)CNC(=S)NC(=O)c1ccc(Cl)cc1 | – | 50.1 µM (active) |
| O=C(CSc1nnc(-c2cccnc2)n1CCc1ccccc1)NCc1ccccc1 | -0.337% | – |
| Cc1ccc(N2C(=O)C3C(c4ccccc4)(C2=O)C3(c2ccccc2)c2ccccc2)cc1 (stereo not drawn) | 4.1% | – |
| C/C(=N/NC(=O)CC(=O)N/N=C(\C)c1ccc([N+](=O)[O-])cc1)c1ccc([N+](=O)[O-])cc1 | 4.47% | – |
| O=C(c1cnn(-c2ccc(F)cc2)c1-n1cccc1)N1CCN(c2ccc(F)cc2)CC1 | 1.41% | – |
| CCCCCCC(O)(CCN1CCCCC1)c1ccccc1 (stereo not drawn) | 2.75% | – |
| COc1ccc(NC(=O)/C(Cl)=C(/Cl)S(=O)Cc2ccc(C)cc2)cn1 (stereo not drawn) | 0% | – |
| CN1CCN(C(CNC(=O)c2ccccc2F)c2ccc3c(c2)OCO3)CC1 (stereo not drawn) | -3.13% | – |
| NS(=O)(=O)c1ccc(NC(=S)NC(=O)c2cccnc2)cc1 | – | 22.4 µM (active) |
| Cc1ccccc1-c1nc(CS(=O)(=O)CC(=O)N2CCc3ccccc3C2)c(C)o1 | – | 3.55 µM (active) |
| COc1cc(C2c3c(oc4ccccc4c3=O)C(=O)N2c2nc(C)c(C)s2)ccc1O (stereo not drawn) | -26.8% | – |
| N#Cc1ccccc1S(=O)(=O)N1CCN(C(=O)c2cc(-c3ccccc3)nn2-c2ccccc2)CC1 | -1.32% | – |

| SMILES | activity change, negative = inhibition | Potency |
| --- | --- | --- |
| COC(=O)c1ccc(NC(=O)CCc2c(C)nc3c(c(C)nn3-c3ccc(C)cc3)c2C)cc1 | -15.6% | – |
| Cc1ccccc1NC(=S)NNC(=O)c1cccc(Br)c1 | -0.509% | – |
| Cc1nc2ccn(Cc3cccnc3)c(=O)c2cc1C(=O)N1CCN(c2ccccc2F)CC1 | 8.3% | – |
| Cc1cc(C)c(C#N)c(SCc2[nH]nc3c2C(c2ccccc2)C(C#N)=C(N)O3)n1 (stereo not drawn) | – | 22.4 µM (active) |
| COc1ccc(C(=O)NCCNc2ccc([N+](=O)[O-])cn2)cc1 | -19.1% | – |
| Cc1ccc(N2CC(c3nnc(Cc4ccccc4Cl)o3)CC2=O)cc1 (stereo not drawn) | 12% | – |
| CCOC(=O)N1CCc2c(sc3c2c(=O)n(Cc2ccccc2)c(=O)n3CC(=O)Nc2cccc(C)c2)C1 | -0.288% | – |
| Cc1ccc(Nc2c(-c3ccc(Cl)cc3)nc3sccn23)c(C)c1 | 12.8% | – |
| COc1ccc(CNC(=O)c2cc3c(=O)[nH]c4ccccc4c3s2)cc1 | -3.05% | – |
| CC(=O)Nc1ccc(CN2CCN(Cc3ccc(F)c(F)c3)C(CCO)C2)cc1 (stereo not drawn) | – | 20 µM (active) |
| O=c1c2ccccc2n(Cc2cccc(Cl)c2)c(=O)n1Cc1ccccc1 | -7.62% | – |
| Cc1cc(OCC(=O)NCC2(N(C)C)CCCCC2)cc(C)c1Cl | 0.106% | – |
| Cc1ccc(NC(=O)CSc2nc3ccccc3c3nc(CCn4cncc4C)nn23)cc1F | -0.64% | – |
| CCc1ccc(NC(=O)CSc2nnc(-c3cnccn3)n2Cc2ccco2)cc1 | – | 39.8 µM (active) |
| COc1ccc(S(=O)(=O)Nc2ccc3oc(C)c(C(C)=O)c3c2)cc1 | -27.8% | – |
| CCOC(=O)c1cnc(COc2ccccc2Cl)[nH]c1=O | 9.04% | – |
| COc1ccc(-c2csc3ncnc(N4CCN(S(=O)(=O)c5ccccc5C#N)CC4)c23)cc1 | -8.78% | – |
| CC1CCCN(c2cc3c(cc2F)c(=O)c(S(=O)(=O)c2cccc(Cl)c2)cn3Cc2ccccc2)C1 (stereo not drawn) | -1.38% | – |
| Cc1ccc(C)c(NC(CC(=O)c2ccccc2)C(=O)OCC(=O)c2cccs2)c1 (stereo not drawn) | – | 12.6 µM (active) |
| Cn1c(SCC(=O)Nc2nccs2)nnc1-c1cccnc1 | -0.988% | – |
| Cc1cc(C)nc(SCc2nnc(SCC(=O)Nc3ncc(C)s3)n2Cc2ccco2)n1 | -8.76% | – |
